Reference: PubChem BioAssay AID1159580 (chemical genetic matrix, 2015)
Out of some 5,500 compounds screened, about 2,000 (36%) were called active. Inconclusive results (about 18%) are left out. Cut-off read from the data, not from the text of the source: active = normalized growth mostly below about 0.91 (no sharp cut-off); inconclusive = no clear call, values can overlap the other calls; inactive = mostly above about 0.92. This is one part of the list.

Experiment: chemical genetic growth profiling, strain panel (AID 1159580);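 note: tested at 20 µM; growth read once vehicle control cultures reached saturation at 30 °C; 1 = growth at the plate median or of vehicle wells; lower values mean less growth of the strain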
Details: growth OD
[1] = S. cerevisiae deletion strains, locus YAL013W, strain DEP1, active compounds read low
[2] = S. cerevisiae deletion strains, locus YDR150W, strain NUM1, active compounds read low
[3] = S. cerevisiae deletion strains, locus YJR075W, strain HOC1, active compounds read low
[4] = S. cerevisiae deletion strains, locus YMR263W, strain SAP30, active compounds read low
[5] = S. cerevisiae deletion strains, locus YMR307W, strain GAS1, active compounds read low
[6] = S. cerevisiae deletion strains, locus YNL322C, strain KRE1, active compounds read low
[7] = S. cerevisiae deletion strains, locus YPL055C, strain LGE1, active compounds read low

Measured: normalized growth

O=C(O)/C(=C/c1c(C(=O)O)[nH]c2cc(Cl)cc(Cl)c12)c1ccccc1
inactive: [1] 0.99 | S. cerevisiae deletion strains, locus YAL040C, strain CLN3, active compounds read low 1.07 | S. cerevisiae deletion strains, locus YCL061C, strain MRC1 (second series), active compounds read low 0.977 | [2] 0.979 | S. cerevisiae deletion strains, locus YDR363W, strain ESC2, active compounds read low 1.03 | S. cerevisiae deletion strains, locus YER002W, strain NOP16, active compounds read low 0.993 | S. cerevisiae deletion strains, locus YGR229C, strain SMI1, active compounds read low 0.999 | [3] 0.988 | [4] 0.979 | [5] 1.01 | S. cerevisiae deletion strains, locus YNL175C, strain NOP13, active compounds read low 0.996 | S. cerevisiae deletion strains, locus YNL197C, strain WHI3, active compounds read low 0.98 | S. cerevisiae deletion strains, locus YNL224C, strain SQS1, active compounds read low 0.977 | [6] 0.975 | S. cerevisiae deletion strains, locus YOR083W, strain WHI5 (second series), active compounds read low 0.99 | [7] 0.985

O=c1cc(C(F)(F)F)[nH]c2cc(Cl)cc(Cl)c12
inactive: S. cerevisiae deletion strains, locus YJL187C, strain SWE1, active compounds read low 1.01 | S. cerevisiae deletion strains, locus YPR135W, strain CTF4, active compounds read low 0.714
active: [1] 0.59 | S. cerevisiae deletion strains, locus YBR229C, strain ROT2, active compounds read low 0.47 | S. cerevisiae deletion strains, locus YCL061C, strain MRC1, active compounds read low 0.649 | S. cerevisiae deletion strains, locus YDL101C, strain DUN1, active compounds read low 0.513 | [2] 0.627 | S. cerevisiae deletion strains, locus YEL061C, strain CIN8, active compounds read low 0.745 | S. cerevisiae deletion strains, locus YGR078C, strain PAC10, active compounds read low 0.475 | S. cerevisiae deletion strains, locus YHR030C, strain SLT2, active compounds read low 0.564 | S. cerevisiae deletion strains, locus YHR087W, strain rtc3, active compounds read low 0.544 | S. cerevisiae deletion strains, locus YJR043C, strain POL32, active compounds read low 0.697 | [3] 0.514 | S. cerevisiae deletion strains, locus YLR039C, strain RIC1, active compounds read low 0.356 | S. cerevisiae deletion strains, locus YLR058C, strain SHM2 (second series), active compounds read low 0.694 | S. cerevisiae deletion strains, locus YLR085C, strain ARP6, active compounds read low 0.487 | S. cerevisiae deletion strains, locus YLR262C, strain YPT6, active compounds read low 0.428 | S. cerevisiae deletion strains, locus YML094W, strain GIM5, active compounds read low 0.854 | S. cerevisiae deletion strains, locus YMR219W, strain ESC1, active compounds read low 0.612 | [4] 0.456 | [5] 0.561 | S. cerevisiae deletion strains, locus YNL128W, strain TEP1, active compounds read low 0.881 | S. cerevisiae deletion strains, locus YNL153C, strain GIM3, active compounds read low 0.534 | S. cerevisiae deletion strains, locus YNL298W, strain CLA4 (second series), active compounds read low 0.742 | [6] 0.798 | S. cerevisiae deletion strains, locus YNR030W, strain Alg12, active compounds read low 0.664 | [7] 0.523 | S. cerevisiae deletion strains, locus YPL241C, strain CIN2, active compounds read low 0.748 | S. cerevisiae strains, strain wild type, active compounds read low 0.836
